Measurements reported in PubChem BioAssay (Tox21).
A number with no mark means an inactive call. Inconclusive results are not listed. Where a call stands in place of a potency, no number is given. The source made the active and inactive calls. Unless noted, calls come from the whole dose curve; as a rule, active = well fitted curve in the direction sought with a large enough effect in the repeat runs; inconclusive = weak or mixed curves; inactive = no such curve, though single readings can be large; an effect the other way counts as inactive or inconclusive.

Experiments:
[1] = biological target: Thyrotropin receptor (Homo sapiens) (UniProt P16473); experiment: qHTS assay to identify small molecule antagonists of the thyroid stimulating hormone receptor (TSHR) signaling pathway (AID 1259385; calls by dose curve; note: nearly all actives have a fitted effect of over 20% in size)
Outline: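 Antagonist mode: compound-treated TSHR-expressing HEK293 cells were stimulated with 1.5 ng/mL TSH (final) in presence of Ro20-1724 for 30 min at RT. HTRF cAMP detection after 1 h; each compound tested at 15 concentrations, triplicate.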

[2] = qHTS assay to identify small molecule agonists of the estrogen receptor alpha (ER-alpha) signaling pathway in the presence of an antagonist - cell viability counter screen (AID 1259386);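 note: series mostly up to about 92 µM; cells exposed to compounds for 22 h at 37 °C before the viability read; nearly all actives have a fitted effect of over 30% in size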
Outline: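 Cytotoxicity was measured in parallel with the ERE-luciferase agonist screen, in the same wells. The cells were VM7Luc4E2, which endogenously express ER-alpha, and treatment was with compounds plus 10.0nM ICI-182,780 for 22hr.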

[3] = biological target: Progesterone receptor (Homo sapiens) (UniProt P06401); experiment: qHTS assay to identify small molecule agonists of the progesterone receptor (PR) signaling pathway (AID 1346784; calls by dose curve; note: nearly all actives have a fitted effect of over 30% in size)
Outline: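 Using charcoal-stripped serum (2%) to limit endogenous steroids, PR-UAS-bla HEK 293T cells received compounds for 16 hr at 37C after 6 hr plating; beta-lactamase FRET fluorescence was recorded following 2 hr substrate loading at room temperature.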

[4] = biological target: Progesterone receptor (Homo sapiens) (UniProt P06401); experiment: qHTS assay to identify small molecule antagonists of the progesterone receptor (PR) signaling pathway (AID 1346795; active = well fitted inhibition curve with a large enough effect in the signal ratio in the repeat runs, not every such curve was filed as active; the % refers to the signal ratio)
Outline: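 Inhibition of R5020-induced (1 nM final) beta-lactamase reporter signal in PR-UAS-bla HEK293T cells was scored by FRET fluorescence after overnight (16 hr) compound treatment.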

[5] = qHTS assay to identify small molecule antagonists of the progesterone receptor (PR) signaling pathway - cell viability counter screen (AID 1346798); note: series mostly up to about 92 µM; nearly all actives have a fitted effect of over 50% in size
Outline: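 ATP content as viability readout: CellTiter-Glo luminescence, 30 min room temperature, in PR-UAS-bla HEK293T cells after 16 hr compound/R5020 treatment at 37C and 5% CO2.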

[6] = qHTS assay to identify small molecule agonists of the progesterone receptor (PR) signaling pathway - cell viability counter screen (AID 1346799; calls by dose curve; note: nearly all actives have a fitted effect of over 45% in size; note: potency is the fitted concentration of half-maximal effect)
Outline: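 Cytotoxicity in PR-bla HEK293T cells: 16 h compound, 37C; CellTiter-Glo added post-FRET read; luminescence after 30 min RT.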

[7] = qHTS assay to identify small molecule antagonists of the TGF-beta/Smad signaling pathway - cell viability counter screen (AID 1346824); note: nearly all actives have a fitted effect of over 50% in size
Outline: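 Cytotoxicity counter-screen run in the same wells as the beta-lactamase Smad reporter read: CellTiter-Glo luminescence after 30 min at room temperature. HEK 293T SBE-bla cells had 5 hr compound exposure at 37 C with TGF-beta1 (0.25 ng/mL stock).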

[8] = qHTS assay to identify small molecule agonists of the TGF-beta/Smad signaling pathway - cell viability counter screen (AID 1346829); note: top concentration of the series differs between compounds; nearly all actives have a fitted effect of over 45% in size
Outline: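 Luminescence from CellTiter-Glo, read after a 30 min room-temperature incubation, gives cell viability of SBE-bla HEK 293T cells treated 5 hr with compounds at 37 C.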

[9] = qHTS assay to identify small molecule agonists of the TGF-beta/Smad signaling pathway (AID 1346859; active = well fitted activation curve with a large enough effect in the signal ratio in the repeat runs, not every such curve was filed as active; the % refers to the signal ratio; note: series mostly up to about 77 µM)
Outline: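 Stable Smad binding element-beta-lactamase HEK 293T cells; 5 hr compound exposure at 37 C under 5% CO2; 2 hr room-temperature substrate step; fluorescence excited at 405 nm, collected at 460 nm and 530 nm.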

[10] = biological target: Thyrotropin-releasing hormone receptor (Homo sapiens) (UniProt P34981); experiment: qHTS assay to identify small molecule antagonists of the thyrotropin-releasing hormone receptor (TRHR) signaling pathway (AID 1346877; active = well fitted inhibition curve with a large enough effect in the repeat runs, not every such curve was filed as active; note: series mostly up to about 51 µM)
Outline: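 Antagonism is measured as suppression of the calcium response to 1 nM TRH in TRHR-HEK293 cells that have been dye-loaded for 2 h at 37 °C after overnight plating. Each compound is tested at 15 concentrations in triplicate.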

[11] = biological target: Thyrotropin-releasing hormone receptor (Homo sapiens) (UniProt P34981); experiment: qHTS assay to identify small molecule agonists of the thyrotropin-releasing hormone receptor (TRHR) signaling pathway (AID 1346891; calls by dose curve;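 note: HEK293 cells expressing TRHR with calcium dye readout; series mostly up to about 58 µM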)
Outline: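 In 1536-format, 1500 TRHR-Hek293 cells per well grew 18 h, took up calcium dye for 2 h at 37 °C, received compound, and were read kinetically; 15-point titrations, triplicates.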

[12] = Caspase-3/7 induction in HepG2 cells by small molecules, qHTS assay (AID 1346978); note: nearly all actives have a fitted effect of over 15% in size
Outline: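 Caspase-3/7 induction was measured by Caspase-Glo 3/7 luminescence (30 min, room temperature) after a 17 hr compound exposure of wild-type HepG2 cells seeded at 2,000 per well and pre-incubated 5 hr.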

[13] = Caspase-3/7 induction in CHO-K1 cells by small molecules, qHTS cell viability counter screen (AID 1346979); note: nearly all actives have a fitted effect of over 35% in size
Outline: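 To flag cytotoxic compounds, treated CHO-K1 wild-type cells were given CellTiter-Fluor at 16hr and read fluorescently after 1hr at 37C; the caspase-3/7 luminescence was measured in these same wells.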

[14] = Caspase-3/7 induction in CHO-K1 cells by small molecules, qHTS assay (AID 1346980); note: nearly all actives have a fitted effect of over 15% in size
Outline: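 Luminescent Caspase-Glo 3/7 read (30min, room temperature) quantified apoptosis induction. Cells were wild-type CHO-K1, treated with compound for 17hr at 37 C and 5% CO2.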

[15] = Caspase-3/7 induction in HepG2 cells by small molecules, qHTS cell viability counter screen (AID 1346981); note: series mostly up to about 92 µM; nearly all actives have a fitted effect of over 30% in size
Outline: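 Cell viability is measured as a cytotoxicity counter screen alongside the Caspase-Glo 3/7 readout in identical wells. Wild-type HepG2 cells are treated with test compounds for 16 hr at 37 C before CellTiter-Fluor addition and a 1-hr incubation.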

[16] = biological target: Cytochrome P450 2D6 (Homo sapiens) (UniProt P10635); experiment: Cytochrome P450 Family 2 Subfamily D Member 6 (CYP2D6) small molecule antagonists: luciferase reporter qHTS assay (AID 1671196); note: nearly all actives have a fitted effect of over 50% in size; note: potency is the fitted concentration of half-maximal effect
Outline: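 Enzyme and proluciferin substrate were first combined with test chemical for 10 min at room temperature. Adding NADPH regeneration solution started a 1 h reaction, stopped with luciferin detection reagent and read by luminescence 20 min later.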

[17] = Human pregnane X receptor (PXR) small molecule agonists, qHTS cell viability counter screen (AID 1346977); note: nearly all actives have a fitted effect of over 50% in size
Outline: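 Readout is CellTiter-Fluor fluorescence from PXR-Luc HepG2 cells. Plated cells rested 5hr, then were treated with compounds for 24hr at 37C and 5% CO2, with reagent present during the last hour.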

[18] = biological target: Nuclear receptor subfamily 1 group I member 2 (Homo sapiens) (UniProt O75469); experiment: Human pregnane X receptor (PXR) small molecule agonists, qHTS assay (AID 1346982); note: nearly all actives have a fitted effect of over 35% in size; note: potency is the fitted concentration of half-maximal effect
Outline: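 Cells: HepG2 stably carrying PXR-Luc. Medium held 5% charcoal-stripped FBS. Compounds in DMSO added after 5 hr plating, incubated 24 hr, then luminescence quantified with ONE-Glo.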

Progesterone receptor (Homo sapiens), sequence (P06401 whole entry, looked up): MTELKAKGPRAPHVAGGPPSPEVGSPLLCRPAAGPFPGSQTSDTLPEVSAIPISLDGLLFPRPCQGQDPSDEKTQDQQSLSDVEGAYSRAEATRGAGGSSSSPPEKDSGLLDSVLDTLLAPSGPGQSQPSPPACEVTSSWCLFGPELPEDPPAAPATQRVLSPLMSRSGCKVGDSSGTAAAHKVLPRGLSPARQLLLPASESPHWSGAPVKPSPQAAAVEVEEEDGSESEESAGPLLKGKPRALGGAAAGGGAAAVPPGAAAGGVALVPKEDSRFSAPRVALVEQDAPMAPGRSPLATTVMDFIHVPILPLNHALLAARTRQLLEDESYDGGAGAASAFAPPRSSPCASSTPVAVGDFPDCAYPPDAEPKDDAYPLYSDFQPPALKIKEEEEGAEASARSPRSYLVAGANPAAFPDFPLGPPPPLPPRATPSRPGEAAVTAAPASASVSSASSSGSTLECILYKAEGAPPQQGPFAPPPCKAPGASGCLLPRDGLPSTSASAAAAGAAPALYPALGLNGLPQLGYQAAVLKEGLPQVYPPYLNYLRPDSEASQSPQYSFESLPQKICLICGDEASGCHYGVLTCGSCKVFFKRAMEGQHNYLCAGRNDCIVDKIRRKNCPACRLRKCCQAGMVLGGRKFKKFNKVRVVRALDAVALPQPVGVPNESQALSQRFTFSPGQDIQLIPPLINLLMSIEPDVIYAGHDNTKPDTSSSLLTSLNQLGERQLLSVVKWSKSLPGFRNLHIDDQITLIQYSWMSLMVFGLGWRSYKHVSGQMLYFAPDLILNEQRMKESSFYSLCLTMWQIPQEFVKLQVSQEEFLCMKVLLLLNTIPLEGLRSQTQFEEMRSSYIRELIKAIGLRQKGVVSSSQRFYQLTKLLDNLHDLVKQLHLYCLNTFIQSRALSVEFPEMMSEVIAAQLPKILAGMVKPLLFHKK
Thyrotropin receptor (Homo sapiens), sequence (P16473 whole entry, looked up): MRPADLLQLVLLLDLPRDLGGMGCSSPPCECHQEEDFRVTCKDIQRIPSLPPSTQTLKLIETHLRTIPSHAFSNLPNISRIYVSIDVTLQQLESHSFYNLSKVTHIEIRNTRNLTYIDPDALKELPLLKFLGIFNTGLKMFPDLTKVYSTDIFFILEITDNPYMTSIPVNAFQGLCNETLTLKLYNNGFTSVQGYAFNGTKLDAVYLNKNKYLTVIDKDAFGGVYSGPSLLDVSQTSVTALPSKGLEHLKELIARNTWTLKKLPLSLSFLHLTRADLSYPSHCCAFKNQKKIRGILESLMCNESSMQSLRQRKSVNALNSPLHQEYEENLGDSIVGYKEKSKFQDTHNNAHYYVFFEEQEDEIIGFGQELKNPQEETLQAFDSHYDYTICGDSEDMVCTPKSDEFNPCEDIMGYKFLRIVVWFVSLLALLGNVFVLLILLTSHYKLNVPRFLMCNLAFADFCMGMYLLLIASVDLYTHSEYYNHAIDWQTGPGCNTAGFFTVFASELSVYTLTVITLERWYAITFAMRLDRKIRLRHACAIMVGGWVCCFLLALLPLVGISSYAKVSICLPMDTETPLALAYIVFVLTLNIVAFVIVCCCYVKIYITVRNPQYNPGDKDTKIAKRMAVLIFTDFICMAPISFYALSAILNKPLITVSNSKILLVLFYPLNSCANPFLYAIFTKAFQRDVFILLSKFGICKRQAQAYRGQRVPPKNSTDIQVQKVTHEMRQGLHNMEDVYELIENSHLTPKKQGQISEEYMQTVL
Cytochrome P450 2D6 (Homo sapiens), sequence (P10635 whole entry, looked up): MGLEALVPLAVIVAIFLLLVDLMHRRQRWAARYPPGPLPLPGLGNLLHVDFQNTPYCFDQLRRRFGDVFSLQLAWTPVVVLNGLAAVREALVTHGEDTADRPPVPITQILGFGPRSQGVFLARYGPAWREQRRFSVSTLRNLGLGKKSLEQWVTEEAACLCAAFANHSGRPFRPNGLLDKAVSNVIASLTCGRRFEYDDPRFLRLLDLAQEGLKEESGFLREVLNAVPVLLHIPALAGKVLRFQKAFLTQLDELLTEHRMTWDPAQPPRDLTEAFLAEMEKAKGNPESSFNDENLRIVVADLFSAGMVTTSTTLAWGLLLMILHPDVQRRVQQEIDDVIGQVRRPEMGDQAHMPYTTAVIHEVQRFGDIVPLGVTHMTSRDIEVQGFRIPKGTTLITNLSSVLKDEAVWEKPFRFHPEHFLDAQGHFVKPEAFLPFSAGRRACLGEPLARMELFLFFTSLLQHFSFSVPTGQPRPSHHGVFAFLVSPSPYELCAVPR
Nuclear receptor subfamily 1 group I member 2 (Homo sapiens), sequence (O75469 whole entry, looked up): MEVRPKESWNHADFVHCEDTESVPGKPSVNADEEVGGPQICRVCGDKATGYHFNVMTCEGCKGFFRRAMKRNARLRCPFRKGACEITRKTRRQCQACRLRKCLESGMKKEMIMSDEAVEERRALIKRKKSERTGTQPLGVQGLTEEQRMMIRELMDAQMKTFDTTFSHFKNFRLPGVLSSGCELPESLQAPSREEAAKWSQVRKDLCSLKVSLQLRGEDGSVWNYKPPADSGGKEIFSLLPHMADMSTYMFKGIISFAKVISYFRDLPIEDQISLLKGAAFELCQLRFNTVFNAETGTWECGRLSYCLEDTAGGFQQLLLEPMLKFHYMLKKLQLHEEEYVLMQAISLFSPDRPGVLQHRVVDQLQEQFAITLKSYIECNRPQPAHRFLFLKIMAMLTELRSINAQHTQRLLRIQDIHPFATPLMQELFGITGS
Thyrotropin-releasing hormone receptor (Homo sapiens), sequence (P34981 whole entry, looked up): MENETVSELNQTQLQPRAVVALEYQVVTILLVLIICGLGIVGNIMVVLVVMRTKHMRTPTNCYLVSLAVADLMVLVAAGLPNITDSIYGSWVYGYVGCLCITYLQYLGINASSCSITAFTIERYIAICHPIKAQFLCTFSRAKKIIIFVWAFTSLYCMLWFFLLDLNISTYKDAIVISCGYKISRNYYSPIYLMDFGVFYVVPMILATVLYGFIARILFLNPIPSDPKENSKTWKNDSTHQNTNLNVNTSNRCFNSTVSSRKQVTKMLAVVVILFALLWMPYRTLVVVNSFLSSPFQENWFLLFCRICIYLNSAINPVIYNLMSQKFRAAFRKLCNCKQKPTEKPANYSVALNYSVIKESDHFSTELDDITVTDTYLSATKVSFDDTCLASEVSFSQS

SMILES	Potency [1]	Potency [2]	Potency [3]	Potency [4]	Potency [5]	Potency [6]	outcome [7]	outcome [8]	outcome [9]	outcome [10]	outcome [11]	Potency [12]	Potency [13]	Potency [14]	Potency [15]	Potency [16]	Potency [17]	Potency [18]
CCC[Si](OC)(OC)OC	inactive	inactive	inactive	inactive	inactive	inactive	inactive	inactive	inactive	inactive	inactive	inactive	inactive	inactive	inactive	inactive	–	–
CC(C)Cc1nccs1	inactive	inactive	inactive	inactive	inactive	inactive	inactive	inactive	inactive	inactive	inactive	inactive	inactive	inactive	inactive	–	inactive	inactive
CC1(C)[C@@H]2CC[C@]3(C2)[C@@H]1C(=O)CCC3(C)C	inactive	inactive	inactive	inactive	inactive	27.3 µM (active)	inactive	inactive	inactive	–	–	inactive	inactive	inactive	inactive	31.7 µM (active)	inactive	9.69 µM (active)
CCCCCO	inactive	inactive	inactive	inactive	inactive	inactive	inactive	inactive	inactive	inactive	inactive	inactive	–	inactive	inactive	inactive	–	–
CC(CCl)OC(C)CCl (stereo not drawn)	inactive	inactive	inactive	inactive	inactive	inactive	inactive	inactive	inactive	inactive	inactive	inactive	inactive	inactive	inactive	–	inactive	–
O=C(OCCOCCOCCOC(=O)c1ccccc1)c1ccccc1	inactive	inactive	inactive	inactive	inactive	inactive	inactive	inactive	inactive	inactive	inactive	inactive	inactive	inactive	inactive	–	inactive	27.3 µM (active)
CCCC1CCOC(C)S1 (stereo not drawn)	inactive	inactive	inactive	inactive	inactive	inactive	inactive	inactive	inactive	inactive	inactive	inactive	inactive	inactive	–	inactive	inactive	inactive
CC(CN=Cc1ccccc1O)N=Cc1ccccc1O (stereo not drawn)	inactive	inactive	inactive	inactive	inactive	inactive	inactive	inactive	inactive	inactive	inactive	inactive	inactive	inactive	inactive	35.6 µM (active)	–	inactive
CC(C)(C)c1ccc(CCC=O)cc1	inactive	inactive	inactive	inactive	inactive	inactive	inactive	inactive	inactive	inactive	inactive	inactive	–	inactive	inactive	–	–	inactive
OCCCO	inactive	inactive	inactive	inactive	inactive	inactive	inactive	inactive	inactive	inactive	inactive	inactive	inactive	inactive	inactive	inactive	inactive	–
O=C(O)CNc1ccccc1	inactive	inactive	inactive	inactive	inactive	inactive	inactive	inactive	inactive	inactive	inactive	inactive	inactive	inactive	inactive	–	inactive	inactive
Cc1ccc(NC=O)c(C)c1	inactive	inactive	inactive	inactive	inactive	inactive	inactive	inactive	inactive	inactive	inactive	inactive	inactive	inactive	inactive	inactive	inactive	–
CCCCC(CC)COCCC#N (stereo not drawn)	inactive	inactive	inactive	inactive	inactive	inactive	inactive	inactive	inactive	inactive	inactive	inactive	inactive	inactive	–	inactive	–	–
CCCCCCCCC(=O)OCC(C)OC(=O)CCCCCCCC (stereo not drawn)	inactive	inactive	inactive	inactive	inactive	inactive	inactive	inactive	inactive	inactive	inactive	inactive	inactive	inactive	inactive	inactive	inactive	–
CC(C)(C(=O)O)c1ccc(C(O)CCCN2CCC(C(O)(c3ccccc3)c3ccccc3)CC2)cc1 (stereo not drawn)	inactive	inactive	inactive	inactive	inactive	inactive	inactive	inactive	inactive	inactive	inactive	–	inactive	inactive	–	–	inactive	inactive
NC(=O)c1ccccc1	inactive	inactive	inactive	inactive	inactive	inactive	inactive	inactive	inactive	inactive	inactive	inactive	inactive	inactive	inactive	–	inactive	–
O=C(OCCCCCOC(=O)c1ccccc1)c1ccccc1	inactive	inactive	inactive	inactive	inactive	inactive	inactive	inactive	inactive	inactive	inactive	inactive	inactive	inactive	inactive	inactive	inactive	inactive
